# Test results from PubChem BioAssay (NCATS).
# Inconclusive results are not listed. Active and inactive are the calls of the source. Calls come from the whole dose curve; as a rule, active = well fitted curve in the direction sought with a large enough effect; inconclusive = small, poorly fitted or top-dose-only effect, or another doubt; inactive = no such curve, though single readings can be large; an effect the other way counts as inactive or inconclusive.
# Test: qHTS of pediatric cancer cell lines to identify multiple opportunities for drug repurposing: Primary screen for control Hh wild type fibroblast cells (AID 1347106);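 note: % is set by controls: 0 for no effect and ±100 for the full control effect; a drop in luminescence marks cytotoxicity and a rise apparent proliferation; nearly all actives have a fitted effect of over 55% in size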
# Conditions: Hh wild-type fibroblast viability, CellTiter-Glo luminescence, 48 h; series mostly up to 46 µM; activity change, negative = cytotoxic: at the top concentration
# Method in brief: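 Viability after 48 h compound treatment at 37C, 500-1,000 cells/well, read as ATP luminescence with CellTiter-Glo. Primary screens used 11-point (MIPE, 0.78 nM-46 µM) or 8-point (NPC, 0.59 nM-46 µM) final concentrations; follow-up screens used 11-point dilutions.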
row,Compound,"activity change, negative = cytotoxic"
1,Cc1cc(O)cc(C)c1Cl,-0.169% (inactive)
2,CC(C)CCOC(=O)c1ccc(N(C)C)cc1,4.27% (inactive)
3,O=C(O)Cc1cn(-c2ccccc2)nc1-c1ccc(Cl)cc1,-0.929% (inactive)
4,Cc1cc(=O)[nH]c(=S)[nH]1,0.942% (inactive)
5,CCN(CC)S(=O)(=O)c1ccc(C(=O)O)cc1,10.9% (inactive)
6,CC[N+](C)(CC)CCOC(=O)C1c2ccccc2Oc2ccccc21,7.45% (inactive)
7,CC(C)C[C@@H](N)C(=O)O,-3.43% [at 16.1 µM] (inactive)
8,NNC(=O)CP(=O)(c1ccccc1)c1ccccc1,-8.11% (inactive)
9,CCOc1ccc(C(=O)OCCN(CC)CC)cc1,3.88% (inactive)
10,O=S1(=O)OC(c2ccc(O)cc2)(c2ccc(O)cc2)c2ccccc21,8.79% (inactive)
11,CCCCCC(N)=O,15.5% (inactive)
12,NCc1ccc(S(N)(=O)=O)cc1,-2.8% (inactive)
13,O=C(O)CCC(=O)O,-2% (inactive)
14,NC(N)=NCCN1CCCCCCC1,3.36% [at 0.597 µM] (inactive)
15,CC(C)(C)NCC(O)COc1cccc2c1CCC(=O)N2 (stereo unspecified),17.4% (inactive)
16,COC(=O)c1cccnc1,6.69% (inactive)
17,O=C(O)CNC(=O)c1ccccc1I,12.4% (inactive)
18,C[C@@H](N)C(=O)O,8.85% (inactive)
19,CC(=O)N[C@H]1[C@H]([C@H](O)[C@H](O)CO)OC(C(=O)O)=C[C@@H]1N=C(N)N,-1.2% (inactive)
20,O=C(O)CCCCC1CCSS1 (stereo unspecified),12.5% (inactive)

# Test: qHTS of pediatric cancer cell lines to identify multiple opportunities for drug repurposing: Primary screen for Rh30 cells (AID 1347107); note: % is set by controls: 0 for no effect and ±100 for the full control effect; nearly all actives have a fitted effect of over 75% in size
# Conditions: Rh30 rhabdomyosarcoma viability, CellTiter-Glo luminescence, 48 h; series mostly up to 46 µM; activity change, negative = cytotoxic: at the top concentration
# Method in brief: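 Cells (500-1,000/well) in growth media were settled 5 h at 37 degrees C, then given compounds for 48 h. Viability was read as CellTiter-Glo luminescence. Primary runs used MIPE at 11 points (0.78 nM-46 µM) and NPC at 8 points (0.59 nM-46 µM); follow-ups used 11 points.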
row,Compound,"activity change, negative = cytotoxic"
1,NC(=O)NS(=O)(=O)c1ccc(N)cc1,24.6% (inactive)
2,CCOC(=O)c1cccnc1,20.1% (inactive)
3,CCOC(=O)[C@H](CCc1ccccc1)N[C@@H](C)C(=O)N1CCC[C@H]1C(=O)O,23.5% (inactive)
4,CC(C(=O)O)c1ccc2c(c1)Cc1cccnc1O2 (stereo unspecified),22.7% (inactive)
5,CCN(CC)CC1CCCCN1CC(=O)N1c2ccccc2C(=O)Nc2cccnc21 (stereo unspecified),16.4% (inactive)
6,CC(=O)Nc1ccc(OCCOCCOc2ccc(NC(C)=O)cc2)cc1,12.8% (inactive)
7,Nc1c2c(nc3c1CCC3)CCCC2,7.4% (inactive)
8,C=CCN1C[C@H](C(=O)N(CCCN(C)C)C(=O)NCC)C[C@@H]2c3cccc4[nH]cc(c34)C[C@H]21,32% (inactive)
9,Cc1cc(-n2nc3ccc(Cl)cc3n2)c(O)c(C(C)(C)C)c1,20.8% (inactive)
10,Nc1ncnc2c1ncn2[C@@H]1O[C@H](COP(=O)(O)O)[C@@H](O)[C@H]1O,15.6% (inactive)
11,CC(CSC(=O)c1ccccc1)C(=O)N1C[C@@H](Sc2ccccc2)C[C@H]1C(=O)O (stereo partly specified),22.4% [at 16.1 µM] (inactive)
12,CCCCCCCCCCCCCCCCN,13.1% (inactive)
13,O=C(O)COC(=O)Cc1ccccc1Nc1c(Cl)cccc1Cl,19.6% (inactive)
14,CCCCCCCCCCC(CO)CCCCCCCC (stereo unspecified),23.1% (inactive)
15,CC(C)NC[C@@H](O)COc1ccc(CC(N)=O)cc1,25.2% (inactive)
16,CC(=O)N(CC(O)CN(C(C)=O)c1c(I)c(C(=O)NCC(O)CO)c(I)c(C(=O)NCC(O)CO)c1I)c1c(I)c(C(=O)NCC(O)CO)c(I)c(C(=O)NCC(O)CO)c1I (stereo unspecified),26.5% (inactive)
17,C/C=C1\[C@H]2C=C(C)C[C@]1(N)c1ccc(=O)[nH]c1C2,23% (inactive)
18,NS(=O)(=O)c1cc(-c2nn[nH]n2)c(NCc2cccs2)cc1Cl,19.1% (inactive)
19,Cc1cc(O)cc(C)c1Cl,18.7% (inactive)

row,Compound,"activity change, negative = cytotoxic"
1,CC(C)CCOC(=O)c1ccc(N(C)C)cc1,27.5% (inactive)
2,O=C(O)Cc1cn(-c2ccccc2)nc1-c1ccc(Cl)cc1,29.7% (inactive)
3,Cc1cc(=O)[nH]c(=S)[nH]1,34.4% (inactive)
4,CCN(CC)S(=O)(=O)c1ccc(C(=O)O)cc1,7.17% (inactive)
5,CC[N+](C)(CC)CCOC(=O)C1c2ccccc2Oc2ccccc21,20.4% (inactive)
6,CC(C)C[C@@H](N)C(=O)O,20.8% [at 16.1 µM] (inactive)
7,NNC(=O)CP(=O)(c1ccccc1)c1ccccc1,20.1% (inactive)
8,CCOc1ccc(C(=O)OCCN(CC)CC)cc1,3.95% (inactive)
9,O=S1(=O)OC(c2ccc(O)cc2)(c2ccc(O)cc2)c2ccccc21,4.88% (inactive)
10,CCCCCC(N)=O,25.2% (inactive)
11,NCc1ccc(S(N)(=O)=O)cc1,15.1% (inactive)
12,O=C(O)CCC(=O)O,13.3% (inactive)
13,NC(N)=NCCN1CCCCCCC1,25.1% [at 0.597 µM] (inactive)
14,CC(C)(C)NCC(O)COc1cccc2c1CCC(=O)N2 (stereo unspecified),21.7% (inactive)
15,COC(=O)c1cccnc1,11.8% (inactive)
16,O=C(O)CNC(=O)c1ccccc1I,11.4% (inactive)
17,C[C@@H](N)C(=O)O,12.6% (inactive)
18,CC(=O)N[C@H]1[C@H]([C@H](O)[C@H](O)CO)OC(C(=O)O)=C[C@@H]1N=C(N)N,14.5% (inactive)
19,O=C(O)CCCCC1CCSS1 (stereo unspecified),29.2% (inactive)

# Test: qHTS of pediatric cancer cell lines to identify multiple opportunities for drug repurposing: Primary screen for Rh41 cells (AID 1347108);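 note: luminescence drop marks cytotoxic hits; nearly all actives have a fitted effect of over 70% in size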
# Conditions: Rh41 rhabdomyosarcoma viability, CellTiter-Glo luminescence, 48 h; series mostly up to 46 µM; activity change, negative = cytotoxic: at the top concentration
# Method in brief: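 Phenotypic viability qHTS, 48 h compound exposure, CellTiter-Glo luminescence read-out; multi-concentration dosing so that potency and efficacy derive directly from the primary screen's curves.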
row,Compound,"activity change, negative = cytotoxic"
1,NC(=O)NS(=O)(=O)c1ccc(N)cc1,24.7% (inactive)
2,CCOC(=O)c1cccnc1,36.5% (inactive)
3,CCOC(=O)[C@H](CCc1ccccc1)N[C@@H](C)C(=O)N1CCC[C@H]1C(=O)O,21.3% (inactive)
4,CC(C(=O)O)c1ccc2c(c1)Cc1cccnc1O2 (stereo unspecified),19.3% (inactive)
5,CCN(CC)CC1CCCCN1CC(=O)N1c2ccccc2C(=O)Nc2cccnc21 (stereo unspecified),16.6% (inactive)
6,CC(=O)Nc1ccc(OCCOCCOc2ccc(NC(C)=O)cc2)cc1,19.8% (inactive)
7,Nc1c2c(nc3c1CCC3)CCCC2,2.58% (inactive)
8,C=CCN1C[C@H](C(=O)N(CCCN(C)C)C(=O)NCC)C[C@@H]2c3cccc4[nH]cc(c34)C[C@H]21,23% (inactive)
9,Cc1cc(-n2nc3ccc(Cl)cc3n2)c(O)c(C(C)(C)C)c1,34.4% (inactive)
10,Nc1ncnc2c1ncn2[C@@H]1O[C@H](COP(=O)(O)O)[C@@H](O)[C@H]1O,9.15% (inactive)
11,CC(CSC(=O)c1ccccc1)C(=O)N1C[C@@H](Sc2ccccc2)C[C@H]1C(=O)O (stereo partly specified),12.9% [at 16.1 µM] (inactive)
12,CCCCCCCCCCCCCCCCN,13.4% (inactive)
13,O=C(O)COC(=O)Cc1ccccc1Nc1c(Cl)cccc1Cl,23.9% (inactive)
14,CCCCCCCCCCC(CO)CCCCCCCC (stereo unspecified),28.1% (inactive)
15,CC(C)NC[C@@H](O)COc1ccc(CC(N)=O)cc1,34.4% (inactive)
16,CC(=O)N(CC(O)CN(C(C)=O)c1c(I)c(C(=O)NCC(O)CO)c(I)c(C(=O)NCC(O)CO)c1I)c1c(I)c(C(=O)NCC(O)CO)c(I)c(C(=O)NCC(O)CO)c1I (stereo unspecified),32.7% (inactive)
17,C/C=C1\[C@H]2C=C(C)C[C@]1(N)c1ccc(=O)[nH]c1C2,21.2% (inactive)
18,NS(=O)(=O)c1cc(-c2nn[nH]n2)c(NCc2cccs2)cc1Cl,23.7% (inactive)
19,Cc1cc(O)cc(C)c1Cl,17.3% (inactive)

row,Compound,"activity change, negative = cytotoxic"
1,CC(C)CCOC(=O)c1ccc(N(C)C)cc1,22.8% (inactive)
2,O=C(O)Cc1cn(-c2ccccc2)nc1-c1ccc(Cl)cc1,14.4% (inactive)
3,Cc1cc(=O)[nH]c(=S)[nH]1,25% (inactive)
4,CCN(CC)S(=O)(=O)c1ccc(C(=O)O)cc1,8.91% (inactive)
5,CC[N+](C)(CC)CCOC(=O)C1c2ccccc2Oc2ccccc21,14.9% (inactive)
6,CC(C)C[C@@H](N)C(=O)O,19.6% [at 16.1 µM] (inactive)
7,NNC(=O)CP(=O)(c1ccccc1)c1ccccc1,7.67% (inactive)
8,CCOc1ccc(C(=O)OCCN(CC)CC)cc1,16.2% (inactive)
9,O=S1(=O)OC(c2ccc(O)cc2)(c2ccc(O)cc2)c2ccccc21,12.6% (inactive)
10,CCCCCC(N)=O,21.5% (inactive)
11,NCc1ccc(S(N)(=O)=O)cc1,9.94% (inactive)
12,O=C(O)CCC(=O)O,24.5% (inactive)
13,NC(N)=NCCN1CCCCCCC1,22.2% [at 0.597 µM] (inactive)
14,CC(C)(C)NCC(O)COc1cccc2c1CCC(=O)N2 (stereo unspecified),17.3% (inactive)
15,COC(=O)c1cccnc1,15.8% (inactive)
16,O=C(O)CNC(=O)c1ccccc1I,12.5% (inactive)
17,C[C@@H](N)C(=O)O,2.42% (inactive)
18,CC(=O)N[C@H]1[C@H]([C@H](O)[C@H](O)CO)OC(C(=O)O)=C[C@@H]1N=C(N)N,14% (inactive)
19,O=C(O)CCCCC1CCSS1 (stereo unspecified),35.1% (inactive)
